For 68 molecules, INHIBITION results are on record in ChEMBL document CHEMBL4513216, “Probing the Open Global Health Chemical Diversity Library for Multistage-Active Starting Points for Next-Generation Antimalarials” (ACS Infect Dis, 2020).

The structures appear in SMILES notation. In all, about 69,000 compounds went through this assay and about 8,600 (12%) showed an effect of 50% or more. This is one part of a sample in which strong results are shown more often than they occur.

For this experiment, the system named is Plasmodium berghei. The experiment can be described thus: Screen against P. berghei liver stage (PbLuc), transformed with Luciferase, at 10uM. It counts as functional, HepG2. The settings on record: tested at 10 uM.
On to `COCCCNC(=O)Nc1c(C)cccc1C(C)C`, for which the INHIBITION is -19.1%.

Take `NC(=O)C1CCCN1Cc1cccc(NC(=O)c2ccsc2)c1` (stereo not drawn): the INHIBITION is -18.4%.

As for `CC1COCCN1C(=O)NCCCn1ccnc1` (stereo not drawn), the INHIBITION is recorded as 24.8%.

Turning to `Cc1ccc2c(c1)C1(CCNCC1)CC2NCCO` (stereo not drawn), the INHIBITION came to 55.7%.

`CNc1cc(C)nc(C2CN(Cc3cncs3)CCO2)c1` (stereo not drawn): the INHIBITION came to 11.1%.

As to `COc1c(CNC2CCN(c3ccccn3)CC2)c(C(C)C)nn1C`, the INHIBITION is listed as 40.2%.

As to `c1ccc(OCCSC2=NCCN2)cc1`, the INHIBITION was 35%.

On to `COCC(=O)N1CCCC1c1cc(N2CCN(C(C)=O)CC2)cc(C)n1` (stereo not drawn), for which the INHIBITION was determined as 18.9%.

On to `N#Cc1cccnc1NCCNC(=O)N1CCSCC1`, for which the INHIBITION is listed as 14.6%.

On to `CNC(=O)c1sccc1S(=O)(=O)Nc1ccc(C)cc1`, for which the INHIBITION is 61.1%.

For the molecule `CNS(=O)(=O)Cc1cccc(CNc2ccc(Cl)cn2)c1`, the INHIBITION amounted to 45.2%.

As to `COc1ccccc1C(=O)N1CC(=O)N(C2CCCCC2)CC(O)C1` (stereo not drawn), the INHIBITION worked out at 50.2%.

For `COc1ncccc1CN1Cc2nccn2CC(Cn2cccn2)C1` (stereo not drawn), the INHIBITION is reported as 24.9%.

Take `O=C(c1cccc2cccnc12)N1CCCC(n2ccnc2)C1` (stereo not drawn): the INHIBITION is listed as 17.02%.

On to `COc1ccc(NC(=O)CCN2CC=C(c3cnn(C)c3)CC2)c(C)c1`, for which the INHIBITION was 11.5%.

Turning to `O=C(O)c1cc(S(=O)(=O)Nc2cc(Cl)ccc2F)cc2c1OCCO2`, the INHIBITION is given as 27.6%.

With `Cn1cccc1C(=O)N1CCO[C@@H]2CN(Cc3ccco3)C[C@@H]2C1`, the INHIBITION turned out to be 15.8%.

In the case of `Cc1cc(CNc2cc(Cl)ccc2C)no1`, the INHIBITION was -4.4%.

As to `COC[C@@]12CC[C@@H](N3CCOCC3)C[C@H]1CCN(c1ncccc1Cl)C2`, the INHIBITION is given as 13.5%.

On to `CN(C(=O)c1ccccc1N(C)S(C)(=O)=O)c1ccc(C(C)(C)C)cc1`, for which the INHIBITION is reported as 31.2%.

Turning to `Cc1nc(CN2CCN(Cc3ccoc3)Cc3cccnc32)cs1`, the INHIBITION turned out to be 21.6%.

`OCC(O)CN(CCN1CCOCC1)Cc1ccco1` (stereo not drawn): the INHIBITION stood at 43.9%.

Consider `CS(=O)(=O)N1CCC(C(=O)NC(Cc2ccsc2)c2cccnc2)CC1` (stereo not drawn), for which the INHIBITION is 47.1%.

For `Cc1ncsc1CN1CCn2c(COCC3CC3)cnc2C1C` (stereo not drawn), the INHIBITION is given as 18.5%.

As for `CN(CC(=O)N1CCCC1)C(=O)Cc1csc(-c2ncccn2)n1`, the INHIBITION is reported as 30.057%.

Take `Cc1cc(-c2cnc(NC3CC3)nc2-c2ccc(C)o2)on1`: the INHIBITION stood at 39.2%.

Regarding `CN1CCCC1c1ccc(C(=O)Nc2c3c(nn2C)CCC3)s1` (stereo not drawn), the INHIBITION is listed as 56%.

Consider `COc1cc(CNC(C)Cn2cccn2)cc(OC)c1OC` (stereo not drawn), for which the INHIBITION was 36.4%.

As to `CN1CCC2(CCN(CC3CC3)CC2)C1=O`, the INHIBITION worked out at 23.3%.

Consider `CS(=O)(=O)CCCNCc1c(Cl)cccc1N1CCCC1`, for which the INHIBITION is 26.4%.

On to `CCc1nnc2n1CC(CNCc1nc(C)c(C)o1)CC2` (stereo not drawn), for which the INHIBITION is -8.22%.

As for `c1cc(-c2ccc3nc(C4CCN(CC5CC5)CC4)nn3c2)ccn1`, the INHIBITION was determined as 47.9%.

Consider `CN(CCn1nc2ccccn2c1=O)CC(=O)N(C)C1CCCCC1`, for which the INHIBITION is listed as -111%.

Turning to `CCN1CCCC1CNC(=O)Cc1c(C)n[nH]c1-c1ccc(F)cc1` (stereo not drawn), the INHIBITION is 38.8%.

As to `CSC(C)(C)CNC(=O)NCc1cccc(-n2ccnc2)c1`, the INHIBITION turned out to be 17.2%.

For the molecule `CCc1nnc2n1CCN(C(=O)c1cn(-c3ccccc3)nn1)C2`, the INHIBITION is listed as -1.15%.

On to `CC(C1CCN(Cc2cnc(-c3cccs3)nc2)CC1)N(C)C` (stereo not drawn), for which the INHIBITION is recorded as 18.8%.

`CNC(=O)NC(=O)C(C)N1CCC(c2c[nH]c3ccc(OC)cc23)CC1` (stereo not drawn): the INHIBITION amounted to 61.5%.

As to `CC(C)c1cc(N2CCC(CCC(=O)NC3CC3)CC2)n2nccc2n1`, the INHIBITION was determined as 33.5%.

For `CCCC(=O)N1CCC(O)(Cn2c(CC)nc3ccccc3c2=O)CC1`, the INHIBITION is 41.5%.

For the molecule `Cc1cnc(N2CCC(c3ccccc3)CC2)nc1-c1ccnn1C`, the INHIBITION is listed as 68%.

For the molecule `COCCC1COC2(CCN(C(C)=O)CC2)C1` (stereo not drawn), the INHIBITION is listed as 20.1%.

As for `Cc1nc(C)n(CC2CCCN2Cc2nnc(-c3ccco3)o2)n1` (stereo not drawn), the INHIBITION came out at 50%.

Consider `CN(Cc1ccccc1)CC(O)Cn1cnc2ccccc2c1=O` (stereo not drawn), for which the INHIBITION is on record as 2.26%.

For `COc1nn(C)c2c1CCCN(C(=O)c1cccn1C)C2`, the INHIBITION came to 8.67%.

As for `OC(c1cccs1)C1CCN(c2ncccn2)CC1` (stereo not drawn), the INHIBITION is reported as 48%.

Take `CCC1c2ccsc2CCN1C(=O)NCc1cc(C)on1` (stereo not drawn): the INHIBITION is 11.915%.

With `CN(C(=O)c1ncn2c1CN(C)S(=O)(=O)c1ccccc1-2)C1CC1`, the INHIBITION came out at -30%.

For `O=C(c1ccc(F)c(F)c1)N1CCN2CCCC2C1` (stereo not drawn), the INHIBITION was 9.52%.

On to `OCCC1CN(c2ncnc3[nH]cnc23)CCN1Cc1cccs1` (stereo not drawn), for which the INHIBITION is recorded as 53.7%.

Turning to `Cn1c(N)nnc1SCc1ccc(Cl)cc1Br`, the INHIBITION was 11.6%.

As for `c1cnc(N2CCC3(CCN(CC4CCCC4)CC3)C2)nc1`, the INHIBITION is given as 28.4%.

Take `Cc1nc(CN2CCC23CCN(C(=O)c2ccncc2)CC3)cs1`: the INHIBITION came to 12.7%.

As for `Cc1ccc(C(=O)NCC(O)c2ccc(F)c(F)c2)c(=O)[nH]1` (stereo not drawn), the INHIBITION was determined as 26.6%.

As to `CC(C)c1nnc(CN2CCCC3(CC2)CN(C)C(=O)O3)o1` (stereo not drawn), the INHIBITION is recorded as 23.9%.

As for `CCCNC(c1cccnc1)c1ccc(F)c(C)c1` (stereo not drawn), the INHIBITION is given as -24.7%.

Take `Cc1cc(C)cc(OCn2ccc(C(=O)O)n2)c1`: the INHIBITION is given as 39.1%.

For `O=C1CCCN1c1cccc(CNCc2nc(C3CC3)no2)c1`, the INHIBITION was found to be 29.6%.

For the molecule `CC(C)c1nccc(CN2CCCC(O)(CN(C)C)CC2)n1` (stereo not drawn), the INHIBITION came out at -3.55%.

With `CC[C@@H]1N(Cc2ccncc2)CCC[C@]12CCC(=O)N2CCOC`, the INHIBITION was 25.3%.

As for `Cc1ccoc1C(=O)NCCOc1ncc(Cl)cc1Cl`, the INHIBITION came to 52%.

On to `COc1ccccc1CN(CC1CCCO1)C(=O)c1scnc1C` (stereo not drawn), for which the INHIBITION was -9.08%.

In the case of `O=C(c1ccccc1)N1CCC2(CC1)CC(Oc1ccccc1)CO2` (stereo not drawn), the INHIBITION was 52%.

On to `CC(C)(C)OC(=O)N[C@@H]1C[C@@H](O)CN(C(=O)c2cccc(F)c2)C[C@H]1O`, for which the INHIBITION is 4.41%.

Regarding `O=C1CCCN1Cc1nnc2n1CCCN(C(=O)c1ccc[nH]1)C2`, the INHIBITION is on record as 53%.

For the molecule `CCc1nccn1CC(=O)N1C[C@@H]2CC[C@H]1CN(C(=O)N(C)C)C2`, the INHIBITION amounted to -19.7%.

For `CC1(C)CNC(=O)c2nc(CCCN3CCCC3)[nH]c2C1`, the INHIBITION is given as 83.2%.

`Cc1cnn(CC2CN(Cc3cccc(OCC(N)=O)c3)CCO2)c1` (stereo not drawn): the INHIBITION is reported as -2.4%.
